Data from PubChem BioAssay AID1159580 (chemical genetic matrix, 2015).
Several values for one entry are separate records, joined by “and”; a condition that tells them apart may be missing. Identical values can stand only once. Out of some 5,500 compounds screened, about 2,000 (36%) were called active. Inconclusive results (about 18%) are left out. Cut-off read from the data, not from the text of the source: active = normalized growth mostly below about 0.91 (no sharp cut-off); inconclusive = no clear call, values can overlap the other calls; inactive = mostly above about 0.92. The list shows a part of the results.

Assay: chemical genetic growth profiling, strain panel (AID 1159580);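 note: tested at 20 µM; growth read once vehicle control cultures reached saturation at 30 °C; 1 = growth at the plate median or of vehicle wells; lower values mean less growth of the strain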
Conditions: S. cerevisiae deletion strains, growth OD

Measured: normalized growth

Cc1cc(=O)n(-c2ccccc2)n1C
inactive: locus YAL013W, strain DEP1, active compounds read low 1.02 | locus YAL021C, strain ccr4, active compounds read low 0.962 | locus YAL026C, strain drs2, active compounds read low 1 | locus YAL030W, strain snc1, active compounds read low 1 | locus YBL061C, strain skt5, active compounds read low 0.992 | locus YBR009C, strain hhf1, active compounds read low 1.06 | locus YBR021W, strain FUR4, active compounds read low 1 | locus YBR023C, strain chs3, active compounds read low 0.987 | locus YBR171W, strain sec66, active compounds read low 0.987 | locus YBR229C, strain ROT2, active compounds read low 1.01 | locus YBR231C, strain swc5, active compounds read low 1.01 | locus YBR279W, strain paf1, active compounds read low 0.995 | locus YCL011C, strain gbp2, active compounds read low 0.995 | locus YCL016C, strain dcc1, active compounds read low 0.979 | locus YCL029C, strain bik1, active compounds read low 0.996 | locus YCL061C, strain MRC1, active compounds read low 0.981 | locus YCL069W, strain vba3, active compounds read low 0.997 | locus YCR088W, strain abp1, active compounds read low 0.991 | locus YDL005C, strain med2, active compounds read low 0.991 | locus YDL035C, strain GPR1, active compounds read low 1.04 | locus YDL040C, strain nat1, active compounds read low 0.991 | locus YDL074C, strain BRE1, active compounds read low 1.02 | locus YDL101C, strain DUN1, active compounds read low 0.999 | locus YDL185W, strain tfp1, active compounds read low 0.994 | locus YDL192W, strain arf1, active compounds read low 0.989 | locus YDR001C, strain nth1, active compounds read low 0.983 | locus YDR069C, strain doa4, active compounds read low 1.02 | locus YDR101C, strain arx1, active compounds read low 0.983 | locus YDR137W, strain rgp1, active compounds read low 0.978 | locus YDR159W, strain sac3, active compounds read low 1.01 | locus YDR162C, strain NBP2, active compounds read low 1.04 | locus YDR195W, strain ref2 0.998 | locus YDR297W, strain sur2, active compounds read low 0.99 | locus YDR318W, strain mcm21, active compounds read low 0.989 | locus YDR334W, strain swr1, active compounds read low 0.986 | locus YDR335W, strain msn5, active compounds read low 0.992 | locus YDR388W, active compounds read low 0.986 | locus YDR392W, strain spt3, active compounds read low 0.94 | locus YDR502C, strain sam2, active compounds read low 0.994 | locus YEL003W, strain gim4, active compounds read low 1 | locus YEL037C, strain rad23, active compounds read low 0.995 | locus YEL061C, strain CIN8 (second series), active compounds read low 0.99 | locus YEL061C, strain CIN8, active compounds read low 1 | locus YER015W, strain faa2, active compounds read low 0.985 | locus YER016W, strain bim1, active compounds read low 0.996 | locus YER110C, active compounds read low 0.987 | locus YER111C, strain swi4, active compounds read low 0.984 | locus YER155C, strain BEM2 (second series), active compounds read low 1.01 | locus YER155C, strain BEM2, active compounds read low 1 | locus YER167W, strain BCK2, active compounds read low 1.02 | locus YFR010W, strain ubp6, active compounds read low 1 | locus YGL078C, strain dbp3, active compounds read low 0.982 | locus YGL086W, strain mad1, active compounds read low 0.989 | locus YGL167C, strain pmr1, active compounds read low 0.996 | locus YGL173C, strain kem1, active compounds read low 0.992 | locus YGL227W, strain vid30, active compounds read low 0.993 | locus YGL240W, strain doc1, active compounds read low 1 | locus YGL248W, strain PDE1, active compounds read low 0.999 | locus YGL253W, strain hxk2, active compounds read low 0.975 | locus YGR078C, strain PAC10, active compounds read low 1 | locus YGR135W, strain pre9, active compounds read low 1 | locus YGR229C, strain SMI1, active compounds read low 1.04 | locus YGR252W, strain gcn5, active compounds read low 1 | locus YHR013C, strain ard1, active compounds read low 0.982 | locus YHR027C, strain rpn1, active compounds read low 1.02 | locus YHR030C, strain SLT2, active compounds read low 1.01 and 0.973 | locus YHR079C, strain IRE1 (second series), active compounds read low 0.984 | locus YHR079C, strain IRE1, active compounds read low 1.03 | locus YHR094C, strain hxt1, active compounds read low 0.986 | locus YHR129C, strain ARP1, active compounds read low 1.01 | locus YHR142W, strain chs7, active compounds read low 0.963 | locus YHR200W, strain rpn10, active compounds read low 1 | locus YIL066C, strain RNR3, active compounds read low 1.04 | locus YIL073C, strain SPO22, active compounds read low 1.03 | locus YIL125W, strain kgd1, active compounds read low 0.986 | locus YIR030C, strain dcg1, active compounds read low 0.987 | locus YJL095W, strain BCK1 (second series), active compounds read low 0.999 | locus YJL095W, strain BCK1, active compounds read low 1 and 1.01 | locus YJL115W, strain asf1, active compounds read low 0.994 | locus YJL129C, strain trk1, active compounds read low 0.978 | locus YJL134W, strain LCB3, active compounds read low 1.01 | locus YJL154C, strain vps35, active compounds read low 0.991 | locus YJL164C, strain tpk1, active compounds read low 1.02 | locus YJL166W, strain qcr8, active compounds read low 0.953 | locus YJL168C, strain set2, active compounds read low 0.983 | locus YJL187C, strain SWE1 (second series), active compounds read low 0.987 | locus YJL187C, strain SWE1, active compounds read low 0.996 | locus YJR043C, strain POL32, active compounds read low 1.04
